Results taken from PubChem BioAssay (EPA / NIEHS).
Calls of active or inactive are those of the source. The calls were made as follows: active = hit-call score of the fitted dose curve at least 0.9, where 1 is the maximum; inactive = score below 0.9.

How the values were obtained:
Details in all cases: mRNA level, 48 h; actives raise or lower the signal
[1] = read-out: Glutathione S-transferase M3 (GSTM3), GSTM3 (gene 2947); assay: LTEA_HepaRG_GSTM3: Life Technologies and Expression Analysis (LTEA) Assay for Glutathione S-transferase M3 (GSTM3) using HepaRG (AID 2283501)
How it was run: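 Changes in GSTM3 expression, an oxidative-stress marker, were scored by bidirectional curve fitting against 0.5% DMSO vehicle. Human HepaRG cultures received chemicals for 48 h in duplicate, highest concentration 100 uM with half-log dilutions.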

[2] = read-out: Heat shock 70 kDa protein 1 (HSPA1A), gene 3303; assay: LTEA_HepaRG_HSPA1A: Life Technologies and Expression Analysis (LTEA) Assay for Heat shock 70 kDa protein 1 (HSPA1A) using HepaRG (AID 2283502)
How it was run: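 Differentiated human HepaRG cells in serum-free induction medium were exposed in duplicate for 48 h to eight concentrations (top 100 uM, half-log steps, 0.5% DMSO). HSPA1A mRNA was quantified by qRT-PCR, normalized to ACTB, GAPDH and POLR2A, and fitted bidirectionally against DMSO.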

[3] = read-out: Hypoxia-inducible factor 1-alpha (Homo sapiens) (UniProt Q16665); assay: LTEA_HepaRG_HIF1A: Life Technologies and Expression Analysis (LTEA) Assay for Hypoxia-inducible factor 1 (HIF1A) Trancription factor using HepaRG (AID 2283503);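 also: HIF1A transcript by TaqMan qRT-PCR normalized to ACTB GAPDH and POLR2A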
How it was run: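 HepaRG, 48 h exposure, 8-pt half-log series from 100 uM, 0.5% DMSO vehicle, duplicates. Readout: HIF1A transcript by qRT-PCR (Fluidigm array), housekeeping-normalised. Bidirectional curve fit vs DMSO baseline.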

[4] = read-out: 3-Hydroxy-3-Methylglutaryl-CoA Synthase 2 (HMGCS2), HMGCS2 (gene 3158); assay: LTEA_HepaRG_HMGCS2: Life Technologies and Expression Analysis (LTEA) Assay for 3-Hydroxy-3-Methylglutaryl-CoA Synthase 2 (HMGCS2) using HepaRG (AID 2283504)
How it was run: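 Expression of HMGCS2 in human HepaRG liver cells is measured by qRT-PCR 48 h after dosing (highest 100 uM, half-log series, 0.5% DMSO). Values come from bidirectional concentration-response fitting with DMSO as baseline.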

HGF (gene 3082) = assay: LTEA_HepaRG_HGF: Life Technologies and Expression Analysis (LTEA) Assay for Hepatocyte Growth Facto (HGF) using HepaRG (AID 2283505)
How it was run: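 Gain or loss of HGF mRNA in human HepaRG liver cells after 48 h chemical exposure; eight concentrations up to 100 uM with 0.5% DMSO vehicle, quantified by TaqMan qRT-PCR.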

[5] = read-out: Intercellular Adhesion Molecule 1 (ICAM1), ICAM1 (gene 3383); assay: LTEA_HepaRG_ICAM1: Life Technologies and Expression Analysis (LTEA) Assay for Intercellular Adhesion Molecule 1 (ICAM1) using HepaRG (AID 2283507)
How it was run: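 Gain or loss of transcript in HepaRG hepatic cells is quantified by qRT-PCR after 48 h chemical exposure (up to 100 uM, half-log steps), with DMSO as baseline.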

[6] = read-out: Insulin-like growth factor-binding protein 1 (IGFBP1), IGFBP1 (gene 3484); assay: LTEA_HepaRG_IGFBP1: Life Technologies and Expression Analysis (LTEA) Assay for Insulin-like growth factor-binding protein 1 (IGFBP1) using HepaRG (AID 2283508)
How it was run: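 mRNA induction or loss was quantified by qRT-PCR after 48 h chemical exposure of human HepaRG cells, with 0.5% DMSO as vehicle and baseline. Concentration-response over eight points up to 100 uM.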

[7] = read-out: Interleukin 6 (IL6), IL6 (gene 3569); assay: LTEA_HepaRG_IL6: Life Technologies and Expression Analysis (LTEA) Assay for Interleukin 6 (IL6) using HepaRG (AID 2283509)
How it was run: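 HepaRG cells exposed in duplicate for 48 h to eight half-log concentrations, top 100 uM, in 0.5% DMSO serum-free induction medium. mRNA measured by qRT-PCR, normalized to ACTB, GAPDH and POLR2A. Bidirectional fit versus DMSO.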

[8] = read-out: Interleukin 6 Receptor (IL6R), IL6R (gene 3570); assay: LTEA_HepaRG_IL6R: Life Technologies and Expression Analysis (LTEA) Assay for Interleukin 6 Receptor (IL6R) using HepaRG (AID 2283510);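 as to AC50: TaqMan qRT-PCR signal normalized to ACTB GAPDH and POLR2A housekeeping genes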
How it was run: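 Differentiated human HepaRG cells, plated 48 h then switched to serum-free induction medium, were dosed in duplicate for 48 h at eight half-log concentrations up to 100 uM in 0.5% DMSO. IL6R mRNA quantified by qRT-PCR, normalized to ACTB/GAPDH/POLR2A; bidirectional fit versus DMSO.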

[9] = read-out: Potassium channel subfamily K member 1 (KCNK1), KCNK1 (gene 3775); assay: LTEA_HepaRG_KCNK1: Life Technologies and Expression Analysis (LTEA) Assay for Potassium channel subfamily K member 1 (KCNK1) using HepaRG (AID 2283511)
How it was run: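 Differentiated HepaRG cells, 48 h exposure in serum-free induction medium with 0.5% DMSO; 8 concentrations, half-log from 100 uM, duplicate. KCNK1 mRNA by qRT-PCR, normalized to ACTB, GAPDH, POLR2A; bidirectional fit vs DMSO.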

[10] = read-out: Keratin 19 (KRT19), KRT19 (gene 3880); assay: LTEA_HepaRG_KRT19: Life Technologies and Expression Analysis (LTEA) Assay for Keratin 19 (KRT19) using HepaRG (AID 2283512)
How it was run: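 Gene-expression endpoint in the human liver line HepaRG after 48 h exposure to up to 100 uM test chemical with 0.5% DMSO vehicle; KRT19 mRNA by qRT-PCR, analyzed bidirectionally versus DMSO.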

[11] = read-out: JUN Transcription Factor, JUN (gene 3725); assay: LTEA_HepaRG_JUN: Life Technologies and Expression Analysis (LTEA) Assay for JUN Transcription Factor using HepaRG (AID 2283513)
How it was run: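 Differentiated HepaRG cells were exposed to chemicals for 48 h in serum-free induction medium, 8 concentrations from 100 uM in half-log steps, 0.5% DMSO vehicle, in duplicate. JUN mRNA was quantified by TaqMan qRT-PCR, normalized to ACTB, GAPDH, POLR2A.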

[12] = read-out: Lipase C (LIPC), LIPC (gene 3990); assay: LTEA_HepaRG_LIPC: Life Technologies and Expression Analysis (LTEA) Assay for Lipase C (LIPC) using HepaRG (AID 2283514)
How it was run: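 HepaRG cells, 48 h after plating, treated in duplicate for 48 h in serum-free induction medium over 8 half-log concentrations from 100 uM, 0.5% DMSO. LIPC mRNA by TaqMan qRT-PCR normalized to ACTB/GAPDH/POLR2A; bidirectional fit versus DMSO.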

[13] = read-out: Lipoprotein lipase (LPL), LPL (gene 4023); assay: LTEA_HepaRG_LPL: Life Technologies and Expression Analysis (LTEA) Assay for Lipoprotein lipase (LPL) using HepaRG (AID 2283515)
How it was run: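 Differentiated HepaRG cells, plated 48 h, then exposed 48 h in serum-free induction medium to 8 concentrations (top 100 uM, half-log steps) in 0.5% DMSO, duplicate. LPL mRNA measured by qRT-PCR, normalized to ACTB, GAPDH and POLR2A.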

[14] = read-out: MicroRNA 122 (MIR122), gene 406906; assay: LTEA_HepaRG_MIR122: Life Technologies and Expression Analysis (LTEA) Assay for MicroRNA 122 (MIR122) using HepaRG (AID 2283516); also: the transcript read is the microRNA miR-122
How it was run: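 Differentiated human HepaRG cells were exposed 48 h in serum-free induction medium to eight half-log concentrations (top 100 uM, 0.5% DMSO). Transcript level was measured by TaqMan qRT-PCR, normalized to ACTB, GAPDH and POLR2A, and fitted bidirectionally versus DMSO.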

[15] = read-out: matrix metalloproteinase-10 (MMP10), MMP10 (gene 4319); assay: LTEA_HepaRG_MMP10: Life Technologies and Expression Analysis (LTEA) Assay for matrix metalloproteinase-10 (MMP10) using HepaRG (AID 2283517)
How it was run: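 Differentiated HepaRG cells in serum-free induction medium exposed 48 h in duplicate to 8-point half-log series up to 100 uM in 0.5% DMSO. mRNA quantified by qRT-PCR, normalised to ACTB, GAPDH, POLR2A; bidirectional fit versus DMSO.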

MYC, MYC (gene 4609) = assay: LTEA_HepaRG_MYC: Life Technologies and Expression Analysis (LTEA) Assay for MYC using HepaRG (AID 2283518)
How it was run: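 Cells are thawed, plated and cultured 48 h, then treated for 48 h with test chemicals (eight half-log concentrations from 100 uM, 0.5% DMSO vehicle). RNA is isolated and MYC expression quantified by qRT-PCR against three housekeeping genes.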

[16] = read-out: matrix metalloproteinase-3 (MMP3), MMP3 (gene 4314); assay: LTEA_HepaRG_MMP3: Life Technologies and Expression Analysis (LTEA) Assay for matrix metalloproteinase-3 (MMP3) using HepaRG (AID 2283519)
How it was run: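 HepaRG cells (~100,000/well) in serum-free induction medium were dosed in duplicate for 48 h with an 8-point half-log series from 100 uM, 0.5% DMSO. MMP3 mRNA was quantified by Fluidigm TaqMan qRT-PCR, normalized to three housekeeping genes.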

[17] = read-out: Paternally Expressed 10 (PEG10), PEG10 (gene 23089); assay: LTEA_HepaRG_PEG10: Life Technologies and Expression Analysis (LTEA) Assay for Paternally Expressed 10 (PEG10) using HepaRG (AID 2283520)
How it was run: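 Differentiated HepaRG cells, plated 48 h then switched to serum-free induction medium, were exposed in duplicate for 48 h to eight half-log concentrations topping at 100 uM in 0.5% DMSO. PEG10 mRNA was quantified by TaqMan qRT-PCR, normalised to ACTB, GAPDH and POLR2A.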

[18] = read-out: Nuclear factor NF-kappa-B p105 subunit (Homo sapiens) (UniProt P19838); assay: LTEA_HepaRG_NFKB1: Life Technologies and Expression Analysis (LTEA) Assay for Nuclear Factor Kappa B Subunit 1 (NFKB1) using HepaRG (AID 2283521);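 also: TaqMan qRT-PCR transcript normalised to ACTB GAPDH and POLR2A housekeeping genes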
How it was run: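 Differentiated human HepaRG cells in serum-free induction medium with 0.5% DMSO were exposed for 48 h to eight half-log concentrations, top 100 uM, in duplicate. NFKB1 mRNA measured by Fluidigm TaqMan qRT-PCR, normalised to ACTB, GAPDH and POLR2A; bidirectional fit versus DMSO.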

Measured: AC50

Sequence of Nuclear factor NF-kappa-B p105 subunit (Homo sapiens) (P19838 whole entry, looked up): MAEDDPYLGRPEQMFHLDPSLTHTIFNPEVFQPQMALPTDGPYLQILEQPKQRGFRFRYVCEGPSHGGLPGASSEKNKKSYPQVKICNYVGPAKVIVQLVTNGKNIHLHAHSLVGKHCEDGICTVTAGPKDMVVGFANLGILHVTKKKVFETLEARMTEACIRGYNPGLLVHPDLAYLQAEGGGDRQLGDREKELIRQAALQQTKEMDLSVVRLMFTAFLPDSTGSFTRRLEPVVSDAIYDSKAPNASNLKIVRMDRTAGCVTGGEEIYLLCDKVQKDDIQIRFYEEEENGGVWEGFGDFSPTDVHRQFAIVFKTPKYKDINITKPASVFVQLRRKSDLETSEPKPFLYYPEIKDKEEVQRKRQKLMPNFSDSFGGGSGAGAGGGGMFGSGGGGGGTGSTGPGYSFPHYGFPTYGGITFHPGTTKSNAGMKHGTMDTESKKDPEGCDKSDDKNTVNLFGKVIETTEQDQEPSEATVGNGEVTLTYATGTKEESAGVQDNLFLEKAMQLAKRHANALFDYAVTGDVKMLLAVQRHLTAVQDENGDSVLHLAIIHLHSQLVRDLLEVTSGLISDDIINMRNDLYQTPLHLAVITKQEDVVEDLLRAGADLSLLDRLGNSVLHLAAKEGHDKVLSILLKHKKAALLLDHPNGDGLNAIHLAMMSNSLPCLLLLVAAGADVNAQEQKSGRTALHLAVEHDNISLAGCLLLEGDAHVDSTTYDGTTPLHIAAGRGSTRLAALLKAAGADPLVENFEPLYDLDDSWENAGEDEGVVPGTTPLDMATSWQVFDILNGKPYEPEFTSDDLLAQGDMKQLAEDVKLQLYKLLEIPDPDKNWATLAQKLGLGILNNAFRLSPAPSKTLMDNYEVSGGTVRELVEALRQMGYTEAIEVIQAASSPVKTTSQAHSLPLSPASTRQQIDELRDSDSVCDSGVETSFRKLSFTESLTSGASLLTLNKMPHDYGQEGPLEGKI
Sequence of Hypoxia-inducible factor 1-alpha (Homo sapiens) (Q16665 whole entry, looked up): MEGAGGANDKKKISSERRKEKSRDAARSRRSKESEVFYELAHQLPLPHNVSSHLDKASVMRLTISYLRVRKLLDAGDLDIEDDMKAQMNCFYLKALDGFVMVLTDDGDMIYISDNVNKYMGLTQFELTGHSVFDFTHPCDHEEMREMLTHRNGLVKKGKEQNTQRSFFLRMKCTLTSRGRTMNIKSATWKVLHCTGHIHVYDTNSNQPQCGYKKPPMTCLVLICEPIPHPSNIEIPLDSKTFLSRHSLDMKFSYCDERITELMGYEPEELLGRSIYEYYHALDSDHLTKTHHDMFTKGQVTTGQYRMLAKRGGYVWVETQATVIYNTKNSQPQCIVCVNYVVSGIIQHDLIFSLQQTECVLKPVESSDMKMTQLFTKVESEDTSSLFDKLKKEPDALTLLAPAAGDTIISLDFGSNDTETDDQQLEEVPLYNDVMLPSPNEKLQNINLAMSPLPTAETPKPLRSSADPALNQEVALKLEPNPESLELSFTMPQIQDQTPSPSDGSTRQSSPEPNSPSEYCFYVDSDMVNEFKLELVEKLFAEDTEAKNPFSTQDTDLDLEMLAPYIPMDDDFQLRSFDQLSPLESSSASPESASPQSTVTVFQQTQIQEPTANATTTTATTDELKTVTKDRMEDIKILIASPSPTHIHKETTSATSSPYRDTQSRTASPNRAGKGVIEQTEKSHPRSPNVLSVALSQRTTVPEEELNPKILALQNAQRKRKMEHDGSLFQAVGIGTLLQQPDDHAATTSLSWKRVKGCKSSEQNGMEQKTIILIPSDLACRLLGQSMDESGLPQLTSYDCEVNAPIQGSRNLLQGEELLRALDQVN

OCCN(CCO)CCO
inactive: [1] | [2] | [3] | [4] | HGF (gene 3082) | [5] | [6] | [7] | [8] | [9] | [10] | [11] | [12] | [13] | [14] | [15] | MYC, MYC (gene 4609) | [16] | [17] | [18]

CN(C)C(=S)S
inactive: [1] | [2] | [3] | [4] | HGF (gene 3082) | [5] | [6] | [7] | [8] | [9] | [10] | [11] | [12] | [13] | [14] | [15] | MYC, MYC (gene 4609) | [16] | [17]

Cc1cc(C)cc(C)c1
inactive: [1] | [2] | [3] | [4] | HGF (gene 3082) | [5] | [6] | [7] | [8] | [9] | [10] | [11] | [12] | [13] | [14] | [15] | MYC, MYC (gene 4609) | [16] | [17] | [18]

O=C(N[C@H]1CN2CCC1CC2)c1ccc2c(c1)OCCO2
active: [8] 12.2 µM
inactive: [1] | [2] | [3] | [4] | HGF (gene 3082) | [5] | [6] | [7] | [9] | [10] | [11] | [12] | [13] | [14] | [15] | MYC, MYC (gene 4609) | [16] | [17]

CCCCCCCCCCCCc1cccc(S(=O)(=O)O)c1
inactive: [1] | HGF (gene 3082) | [5] | [6] | [7] | [8] | [9] | [11] | [12] | [14] | [15] | MYC, MYC (gene 4609) | [16] | [17] | [18]
active: [2] 59.4 µM | [3] 16.5 µM | [4] 37.9 µM | [10] 76.1 µM | [13] 8.93 µM

Clc1cccc(Cl)c1
inactive: [1] | [2] | [3] | [4] | HGF (gene 3082) | [5] | [6] | [7] | [8] | [9] | [10] | [11] | [12] | [13] | [14] | [15] | MYC, MYC (gene 4609) | [16] | [17] | [18]

N#Cc1cccnc1
inactive: [1] | [2] | [3] | [4] | HGF (gene 3082) | [5] | [6] | [7] | [8] | [9] | [10] | [11] | [12] | [13] | [14] | [15] | MYC, MYC (gene 4609) | [16] | [17]
